Measured values published in PubChem BioAssay (Tox21).
Results filed as inconclusive are left out. Calls of active or inactive are those of the source. Unless noted, the call rests on the fitted dose curve; in most records, active means well fitted curve in the direction sought with a large enough effect in the repeat runs; inconclusive means weak or mixed curves; inactive means no such curve, though single readings can be large; an effect the other way counts as inactive or inconclusive.

What was measured:
[1] = biological target: Luciferin 4-monooxygenase (Photinus pyralis) (UniProt P08659); assay: qHTS assay to identify small molecule inhibitors of firefly luciferase (AID 1224835); further: nearly all actives have a fitted effect of over 25% in size; further: potency means the concentration at half of the fitted maximal effect
Summary of the method: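 Biochemical qHTS: compounds run as interplate titrations against purified firefly enzyme, with D-luciferin and ATP each at its KM concentration. Light output recorded by CCD imaging.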

[2] = qHTS assay to identify small molecule agonists of the constitutive androstane receptor (CAR) signaling pathway - cell viability counter screen (AID 1224836); further: nearly all actives have a fitted effect of over 45% in size; further: potency means the concentration at half of the fitted maximal effect
Summary of the method: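 Double-stable HepG2 hepatoma cells (hCAR plus CYP2B6-2.2kb) are treated for 23 h at 37 C with test compounds in 15-point concentration series. PK11195 at 0.75 uM final is co-added. Cell viability is quantified by CellTiter-Fluor.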

[3] = qHTS assay to identify small molecule antagonists of the constitutive androstane receptor (CAR) signaling pathway - cell viability counter screen (AID 1224837); further: nearly all actives have a fitted effect of over 45% in size; further: potency means the concentration at half of the fitted maximal effect
Summary of the method: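 Cytotoxicity counter-screen: CellTiter-Fluor fluorescence after 23 h compound exposure (15-point qHTS) in double-stable HepG2-CYP2B6-hCAR cells, with 50 nM CITCO added.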

[4] = biological target: Nuclear receptor subfamily 1 group I member 3 (Homo sapiens) (UniProt Q14994); assay: qHTS assay to identify small molecule antagonists of the constitutive androstane receptor (CAR) signaling pathway (AID 1224838);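 further: HepG2 cells stably expressing hCAR with CYP2B6 luciferase reporter stimulated by CITCO; nearly all actives have a fitted effect of over 40% in size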; further: potency means the concentration at half of the fitted maximal effect
Summary of the method: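 Antagonism measured as luciferase signal (ONE-Glo, 30 min, room temperature) in CAR-stimulated cells: HepG2-CYP2B6-hCAR double-stable line exposed 24 hr at 37 C to compound in a 15-point series plus 50 nM CITCO.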

[5] = biological target: Nuclear receptor subfamily 1 group I member 3 (Homo sapiens) (UniProt Q14994); assay: qHTS assay to identify small molecule agonists of the constitutive androstane receptor (CAR) signaling pathway (AID 1224839); further: nearly all actives have a fitted effect of over 15% in size; further: potency means the concentration at half of the fitted maximal effect;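 on activation: HepG2 cells stably carrying human CAR and a CYP2B6 luciferase reporter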
Summary of the method: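 Readout: firefly luciferase luminescence via ONE-Glo. System: HepG2 double-stable for hCAR and CYP2B6-2.2kb. Conditions: 15-point compound titration, PK11195 at 0.75 uM final, 24 h incubation.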

[6] = qHTS assay to identify small molecule antagonists of the estrogen related receptor signaling pathway with the pleiotropic PPARgamma coactivator (PGC) from Tox21 10K library - cell viability counter screen (AID 1224840; active means well fitted cell-killing curve with a large enough effect in the repeat runs, not every such curve was filed as active; further: nearly all actives have a fitted effect of over 40% in size; further: potency means the concentration at half of the fitted maximal effect)
Summary of the method: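 Counter-screen for cytotoxicity: after 17.5 h compound exposure at 37 C, CellTiter-Fluor reagent added to PGC/ERR cells for 30 min and fluorescence read. Cells were seeded at 2,000 per well 6 h before dosing.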

[7] = qHTS assay to identify small molecule agonists of the estrogen related receptor signaling pathway with the pleiotropic PPARgamma coactivator (PGC) from Tox21 10K library (AID 1224842); further: nearly all actives have a fitted effect of over 15% in size
Summary of the method: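 PGC/ERR reporter cell line, 2,000 cells per well, incubated 6 h at 37 C before 23 nL compound in DMSO was added. After 18 h at 37 C, One-Glo luminescence read following 30 min at room temperature.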

[8] = biological target: Thyrotropin receptor (Homo sapiens) (UniProt P16473); assay: qHTS assay to identify small molecule agonists of the thyroid stimulating hormone receptor (TSHR) signaling pathway (AID 1224843; calls by dose curve; further: nearly all actives have a fitted effect of over 45% in size; further: potency means the concentration at half of the fitted maximal effect)
Summary of the method: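 Agonist-mode screen: TSHR HEK293 cells received test chemicals for half an hour at room temperature, then HTRF cAMP detection reagents for one hour prior to fluorescence measurement. Each chemical ran as a 15-concentration series, triplicated.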

[9] = qHTS assay to identify small molecule agonists of the hypoxia (HIF-1) signaling pathway - cell viability counter screen (AID 1224844; calls by dose curve; further: nearly all actives have a fitted effect of over 50% in size; further: potency means the concentration at half of the fitted maximal effect)
Summary of the method: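 Cytotoxicity measured by CellTiter-Glo ATP luminescence in the wells also read for beta-lactamase signal. Cells were HRE-bla ME-180 (2,000/well, 0.5% dialyzed FBS), exposed to compounds for 17 h at 37C.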

[10] = qHTS assay to identify small molecule agonists of H2AX (AID 1224845; active means well fitted activation curve with a large enough effect in the signal ratio in the repeat runs, not every such curve was filed as active; the % refers to the signal ratio)
Summary of the method: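 Wild-type CHO-K1 cells, plated overnight, exposed 3hr at 37C to 15 concentrations (0.76% DMSO final). Lysed, then HTRF anti-pH2AX (S139) cryptate and anti-H2AX-d2 antibodies, 24 hr room temperature; 665/620 nm emission read.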

[11] = qHTS assay to identify small molecule agonists of the hypoxia (HIF-1) signaling pathway (AID 1224846; active means well fitted activation curve with a large enough effect in the signal ratio in the repeat runs, not every such curve was filed as active; the % refers to the signal ratio)
Summary of the method: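 Compounds added to ME-180 cells carrying hypoxia-response-element beta-lactamase reporter (0.5% dialyzed FBS, 5 h preplating), 17 h at 37C; agonist activity detected by CCF4-AM B/G FRET read-out.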

[12] = qHTS assay to identify small molecule agonists of H2AX - cell viability counter screen (AID 1224847; calls by dose curve; further: nearly all actives have a fitted effect of over 30% in size; further: potency means the concentration at half of the fitted maximal effect)
Summary of the method: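 For this counter screen, overnight-attached CHO-K1 cells received test compounds (15 concentrations, 0.76% DMSO final); 3 hr later at 37C, CellTiter-Glo reagent was added and luminescence recorded after 30 min at room temperature.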

[13] = qHTS assay to identify small molecule antagonists of the estrogen related receptor (ERR) signaling pathway from Tox21 library (AID 1224848); further: nearly all actives have a fitted effect of over 50% in size; further: potency means the concentration at half of the fitted maximal effect
Summary of the method: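 Quantitative high-throughput format: ERR reporter cells (2,000/well) pre-incubated 6 h, treated 18 h at 37 C with compounds in DMSO alongside positive and negative controls, then read by ONE-Glo luminescence.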

[14] = qHTS assay to identify small molecule agonists of the estrogen related receptor (ERR) signaling pathway from Tox21 library (AID 1224849; calls by dose curve; further: nearly all actives have a fitted effect of over 15% in size); settings: ERR reporter cell line, ONE-Glo luciferase, 18 h; at 92.4 µM (top of the series) unless noted
Summary of the method: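 Luminescent agonist read-out (One-Glo, 30-minute room-temperature incubation) following 18-hour compound treatment at 37 C of the ERR cell line, which had been plated 6 hours before dosing.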

[15] = qHTS RealTime-Glo MT Cell Viability Assay in HepG2 cells - 24 hour (AID 1224867); further: nearly all actives have a fitted effect of over 50% in size; further: potency means the concentration at half of the fitted maximal effect
Summary of the method: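 HepG2 cells (600/well) were dispensed with RealTime-Glo reagents, incubated 5 h at 37 °C, then treated with compounds in DMSO for up to 40 h. Nonlytic NanoLuc luminescence reflecting viable cells was read at each stated time point.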

[16] = A CellTox Green Cytotoxicity Assay to monitor cytotoxicity in HEK293 cells - 0 hour (AID 1224869); further: nearly all actives have a fitted effect of over 50% in size
Summary of the method: (§1)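 Fluorescence from a DNA-binding dye excluded by viable cells was measured repeatedly in the same HEK293 wells (600 cells/well) during continuous compound exposure at 37 C. Each assay gives one read point: 0, 8, 16, 24, 32 or 40 h.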

[17] = qHTS RealTime-Glo MT Cell Viability Assay in HepG2 cells - 40 hour (AID 1224870); further: nearly all actives have a fitted effect of over 50% in size; further: potency means the concentration at half of the fitted maximal effect
Summary of the method: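 HepG2 cells (600/well) mixed with RealTime-Glo MT reagent, settled 5 h at 37 C/5% CO2 before compound addition. Nonlytic NanoLuc luminescence from viable-cell prosubstrate reduction read repeatedly during 40 h treatment at 37 C.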

[18] = A CellTox Green Cytotoxicity Assay to monitor cytotoxicity in HEK293 cells - 40 hour (AID 1224871); further: nearly all actives have a fitted effect of over 45% in size; further: potency means the concentration at half of the fitted maximal effect
Summary of the method: as §1

[19] = qHTS assay to identify small molecule antagonists of the estrogen related receptor signaling pathway with the pleiotropic PPARgamma coactivator (PGC) from Tox21 10K library (AID 1224841; call rule not given here; further: potency means the concentration at half of the fitted maximal effect)
Summary of the method: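 Luminescence (One-Glo, 30 min at room temperature) after 18 h compound treatment at 37 C of PGC/ERR reporter cells plated at 2,000 cells/well and settled 6 h beforehand.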

[20] = qHTS RealTime-Glo MT Cell Viability Assay in HEK293 cells - 32 hour (AID 1224868); further: nearly all actives have a fitted effect of over 50% in size; further: potency means the concentration at half of the fitted maximal effect
Summary of the method: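 HEK293 cells seeded with NanoLuc/prosubstrate reagent, rested 5 h at 37 C, then dosed and kept at 37 C up to 40 h. Nonlytic real-time luminescence from viable cells read at 0, 8, 16, 24, 32 and 40 h.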
On the % scale 0 is the no-effect control and ±100 the full control effect.

Sequence of Luciferin 4-monooxygenase (Photinus pyralis) (P08659 whole entry, looked up): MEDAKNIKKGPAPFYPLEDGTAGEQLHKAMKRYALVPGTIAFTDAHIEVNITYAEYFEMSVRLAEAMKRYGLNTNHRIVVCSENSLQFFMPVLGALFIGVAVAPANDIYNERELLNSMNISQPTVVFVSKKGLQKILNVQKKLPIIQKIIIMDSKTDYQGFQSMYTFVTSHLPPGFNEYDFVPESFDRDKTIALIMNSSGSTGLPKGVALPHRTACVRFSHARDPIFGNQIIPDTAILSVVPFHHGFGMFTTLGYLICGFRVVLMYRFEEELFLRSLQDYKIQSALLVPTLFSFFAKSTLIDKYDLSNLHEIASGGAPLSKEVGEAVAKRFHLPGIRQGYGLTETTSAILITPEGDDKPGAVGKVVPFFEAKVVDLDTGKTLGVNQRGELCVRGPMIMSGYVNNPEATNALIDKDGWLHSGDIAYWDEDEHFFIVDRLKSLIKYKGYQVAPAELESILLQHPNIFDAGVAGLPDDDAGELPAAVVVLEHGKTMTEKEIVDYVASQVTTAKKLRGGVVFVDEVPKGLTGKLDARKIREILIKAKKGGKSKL
Sequence of Nuclear receptor subfamily 1 group I member 3 (Homo sapiens) (Q14994 whole entry, looked up): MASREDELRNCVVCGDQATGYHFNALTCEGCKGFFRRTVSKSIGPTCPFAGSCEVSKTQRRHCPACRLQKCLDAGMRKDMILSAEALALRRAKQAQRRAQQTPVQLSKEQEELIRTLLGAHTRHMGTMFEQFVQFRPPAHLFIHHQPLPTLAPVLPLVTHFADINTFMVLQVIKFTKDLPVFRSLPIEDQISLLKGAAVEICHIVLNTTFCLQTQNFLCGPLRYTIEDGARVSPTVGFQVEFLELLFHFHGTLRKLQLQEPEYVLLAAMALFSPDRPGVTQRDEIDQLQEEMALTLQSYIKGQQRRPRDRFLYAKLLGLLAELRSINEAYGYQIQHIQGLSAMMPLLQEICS
Sequence of Thyrotropin receptor (Homo sapiens) (P16473 whole entry, looked up): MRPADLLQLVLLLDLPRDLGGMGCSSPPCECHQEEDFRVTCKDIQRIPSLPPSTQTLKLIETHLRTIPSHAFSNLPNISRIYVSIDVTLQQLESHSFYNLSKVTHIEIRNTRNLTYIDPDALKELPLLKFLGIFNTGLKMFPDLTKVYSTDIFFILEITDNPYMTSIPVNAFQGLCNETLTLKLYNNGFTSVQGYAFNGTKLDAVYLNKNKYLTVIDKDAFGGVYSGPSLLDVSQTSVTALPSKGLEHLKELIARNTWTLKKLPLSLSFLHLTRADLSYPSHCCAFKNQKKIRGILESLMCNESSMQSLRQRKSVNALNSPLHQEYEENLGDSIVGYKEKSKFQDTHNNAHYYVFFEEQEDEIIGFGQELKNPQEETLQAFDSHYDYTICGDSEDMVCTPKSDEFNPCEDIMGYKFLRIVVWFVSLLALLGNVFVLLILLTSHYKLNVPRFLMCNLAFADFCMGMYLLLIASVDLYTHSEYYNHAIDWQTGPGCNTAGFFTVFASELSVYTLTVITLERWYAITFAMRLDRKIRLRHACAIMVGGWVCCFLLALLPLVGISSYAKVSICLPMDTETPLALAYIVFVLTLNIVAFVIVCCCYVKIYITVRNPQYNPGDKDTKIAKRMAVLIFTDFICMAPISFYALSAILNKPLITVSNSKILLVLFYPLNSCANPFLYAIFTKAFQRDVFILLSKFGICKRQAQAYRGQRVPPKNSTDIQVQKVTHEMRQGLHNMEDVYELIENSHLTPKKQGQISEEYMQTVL

Clc1ccc(C2(Cn3cncn3)OCCO2)c(Cl)c1
inactive: Potency [1] | Potency [2] | Potency [3] | Potency [4] | Potency [5] | Potency [6] | Potency [7] | Potency [8] | Potency [9] | Potency [10] | Potency [11] | Potency [12] | Potency [13] | activity change, positive = activation [14] -6.38% | Potency [15] | Potency [16] | Potency [17] | Potency [18]

Nc1cc(Cl)ccc1Cl
inactive: Potency [1] | Potency [2] | Potency [3] | Potency [4] | Potency [5] | Potency [6] | Potency [19] | Potency [7] | Potency [8] | Potency [9] | Potency [10] | Potency [11] | Potency [12] | Potency [13] | Potency [15] | Potency [20] | Potency [16] | Potency [17]

Cc1ccn2nc(S(=O)(=O)Nc3c(F)cccc3F)nc2n1
inactive: Potency [1] | Potency [2] | Potency [3] | Potency [4] | Potency [5] | Potency [6] | Potency [19] | Potency [7] | Potency [8] | Potency [9] | Potency [10] | Potency [11] | Potency [12] | Potency [13] | Potency [15] | Potency [20] | Potency [17]

CCCCCON=O
inactive: Potency [1] | Potency [2] | Potency [3] | Potency [4] | Potency [5] | Potency [6] | Potency [7] | Potency [8] | Potency [9] | Potency [10] | Potency [11] | Potency [12] | Potency [13] | Potency [15] | Potency [16] | Potency [17] | Potency [18]
active: Potency [19] 30.7 µM

COC(=O)/C=C(\C)OP(=O)(OC)OC
inactive: Potency [1] | Potency [2] | Potency [3] | Potency [4] | Potency [5] | Potency [6] | Potency [7] | Potency [8] | Potency [9] | Potency [10] | Potency [12] | activity change, positive = activation [14] -31.3% | Potency [15] | Potency [20] | Potency [17] | Potency [18]

CC(Cc1ccc2c(c1)OCO2)NO (configuration not stated)
inactive: Potency [1] | Potency [2] | Potency [3] | Potency [4] | Potency [5] | Potency [6] | Potency [7] | Potency [8] | Potency [9] | Potency [10] | Potency [11] | Potency [12] | Potency [13] | Potency [15] | Potency [20] | Potency [16] | Potency [17] | Potency [18]

c1ccc(Nc2ccc(Nc3ccccc3)cc2)cc1
inactive: Potency [2] | Potency [3] | Potency [4] | Potency [6] | Potency [19] | Potency [9] | Potency [13] | Potency [15] | Potency [17]
active: Potency [1] 28.1 µM | Potency [5] 24.2 µM | Potency [20] 21.8 µM

CN=C=O
inactive: Potency [1] | Potency [2] | Potency [3] | Potency [4] | Potency [5] | Potency [6] | Potency [19] | Potency [7] | Potency [8] | Potency [9] | Potency [11] | Potency [12] | Potency [13] | Potency [15] | Potency [16] | Potency [17] | Potency [18]

C=C(C)C(=O)[O][Sn]([CH2]CCC)([CH2]CCC)[CH2]CCC
active: Potency [1] 35.6 µM | Potency [2] 0.77 µM | Potency [3] 0.864 µM | Potency [4] 0.273 µM | Potency [6] 0.864 µM | Potency [8] 0.486 µM | Potency [9] 0.692 µM | Potency [12] 0.713 µM | Potency [13] 0.486 µM | Potency [15] 0.436 µM | Potency [20] 0.275 µM | Potency [17] 0.195 µM | Potency [18] 0.436 µM
inactive: Potency [5] | Potency [7]

C[C@H]1[C@H](c2ccc(Cl)cc2)SC(=O)N1C(=O)NC1CCCCC1
active: Potency [5] 54.5 µM | Potency [13] 30.6 µM | Potency [20] 49 µM
inactive: Potency [1] | Potency [2] | Potency [3] | Potency [4] | Potency [6] | Potency [7] | Potency [8] | Potency [9] | Potency [10] | Potency [11] | Potency [12] | Potency [15] | Potency [16] | Potency [17] | Potency [18]

C[C@@H]1CC2=CC(=O)CC[C@@H]2[C@H]2CC[C@@]3(C)[C@@H](CC[C@]3(C)O)[C@@H]21
inactive: Potency [1] | Potency [2] | Potency [3] | Potency [4] | Potency [5] | Potency [6] | Potency [7] | Potency [8] | Potency [9] | Potency [10] | Potency [12] | activity change, positive = activation [14] -28.8% [at 42.5 µM] | Potency [15] | Potency [16] | Potency [17] | Potency [18]
active: Potency [13] 23.7 µM

O=[N+]([O-])c1ccccc1-c1ccccc1
inactive: Potency [1] | Potency [2] | Potency [3] | Potency [4] | Potency [5] | Potency [6] | Potency [19] | Potency [7] | Potency [8] | Potency [9] | Potency [11] | Potency [12] | Potency [13] | activity change, positive = activation [14] -1.13% | Potency [15] | Potency [20] | Potency [16] | Potency [17]

N#Cc1sc2c(=O)c3ccccc3c(=O)c=2sc1C#N
active: Potency [1] 4.48 µM | Potency [2] 8.63 µM | Potency [3] 6.11 µM | Potency [4] 8.63 µM | Potency [5] 2.17 µM | Potency [6] 48.6 µM | Potency [9] 4.9 µM | Potency [12] 101 µM | Potency [13] 61.1 µM | Potency [15] 11 µM | Potency [20] 17.4 µM | Potency [17] 11 µM | Potency [18] 15.5 µM
inactive: Potency [7] | Potency [16]
